Data taken from PubChem BioAssay (Tox21).
Values joined by “and” are separate entries in the source; they are usually repeats but may differ in a detail not shown here. Identical values can stand only once. Inconclusive results are not listed. Active and inactive are the calls of the source. Calls come from the whole dose curve; as a rule, active = well fitted inhibition curve with a large enough effect in the signal ratio in the repeat runs; inconclusive = weak or mixed curves, or effect the other way; inactive = flat fitted curve, though single readings scatter; the % refers to the signal ratio.

Experiment: qHTS assay for small molecule disruptors of the mitochondrial membrane potential (AID 720635)
Conditions: HepG2 mitochondrial membrane potential, Mito-MPS dye ratio; series mostly up to 83.2 µM
Source text: U.S. Tox21 Program National Center for Advancing Translational Sciences [NCATS] NIH Chemical Genomics Center [NCGC] U.S. Environmental Protection Agency [EPA] National Institutes of Environmental Health Sciences [NIEHS] National Toxicology Program [NTP] U.S. Food and Drug Administration [FDA] Tox21 Assay Overview: Mitochondrial membrane potential (MMP), one of the parameters for mitochondrial function, is generated by mitochondrial electron transport chain that creates an electrochemical gradient by a series of redox reactions. This gradient drives the synthesis of ATP, a crucial molecule for various cellular processes. Measuring MMP in living cells is commonly used to assess the effect of chemicals on mitochondrial function. […] The dye accumulates in the mitochondria of healthy cells as aggregates, with red fluorescence. The mitochondrial potential collapses and the dye can no longer accumulate in the mitochondria and remains in the cytoplasm in monomers, with green fluorescence.
Tox21 Assay Protocol Summary: 2,000 HepG2 cells in 5 uL/well were dispensed into black, clear-bottom 1536-well plates using a Multidrop Combi (Thermo Scientific) dispenser. The assay plates were incubated overnight at 37C to allow cells to attach to the wells, followed by the transfer of 23 nL compound or DMSO vehicle by a pin tool (Kalypsys). The plates were incubated for 1 hr at 37C and 5% CO2, followed by the addition of 5 uL of 2X Mito-MPS dye (BD Biosciences) into each well using Flying Reagent Dispenser (Aurora Discovery) and then following 30 min incubation at 37C. Fluorescence intensity (490nm excitation and 535nm emission for monomers; and 540nm excitation and 590nm emissions for aggregates) was measured using an Envision plate reader.
Potency is the fitted concentration of half-maximal effect.

Compound | Potency
O=c1ssc(Cl)c1Cl | 30.6 µM (active)
CC1(C)CN=C(NN=C(/C=C/c2ccc(C(F)(F)F)cc2)/C=C/c2ccc(C(F)(F)F)cc2)NC1 | 17.2 µM (active)
O=C(CCCN1CCC2(CC1)C(=O)NCN2c1ccccc1)c1ccc(F)cc1 | 3.35 µM (active)
CN(C)C(=S)[S-].CN(C)C(=S)[S-].[Cu+2] | 0.592 µM (active)
CCCN(CCC)c1c([N+](=O)[O-])cc(S(N)(=O)=O)cc1[N+](=O)[O-] | 3.67 µM (active)
Oc1ccc(C(=C(Cl)Cl)c2ccc(O)cc2)cc1 | 17.2 µM (active)
CCCCCCCCc1ccc(O)cc1 | 4.89 µM (active)
CNC(C)Cc1ccc2c(c1)OCO2 (stereo not given) | inactive
Oc1ccc(C2(c3ccc(O)cc3)c3ccccc3-c3ccccc32)cc1 | 61.1 µM (active)
CC(=O)Nc1ccc2c(c1)Cc1ccccc1-2 | 31.1 µM (active)
Cc1cc(C)cc(OP(=O)(Oc2cc(C)cc(C)c2)Oc2cc(C)cc(C)c2)c1 | 49.3 µM (active)
CC1(C)C(/C=C(\Cl)C(F)(F)F)C1C(=O)OC(C#N)c1cccc(Oc2ccccc2)c1 (stereo not given) | 34.9 µM (active)
CCCOCC(=Nc1ccc(Cl)cc1C(F)(F)F)n1ccnc1 | 6.11 µM (active)
CCOc1cc(C(C)(C)C)ccc1C1COC(c2c(F)cccc2F)=N1 (stereo not given) | 16.6 µM (active)
CCOC(=O)C1(c2ccccc2)CCN(CCC(C#N)(c2ccccc2)c2ccccc2)CC1 | 13.3 µM (active) and 26.6 µM (active)
CN(C)[C@@H]1C(=O)C(C(N)=O)=C(O)[C@@]2(O)C(=O)C3=C(O)c4c(O)ccc(Cl)c4[C@@](C)(O)[C@H]3C[C@@H]12 | inactive
Nc1ccc(Cc2ccc(N)c(Cl)c2)cc1Cl | 59.1 µM (active)
CCN(CC)c1c([N+](=O)[O-])cc(C(F)(F)F)c(N)c1[N+](=O)[O-] | 24.3 µM (active)
CC(C)(C)c1ccc(CSc2cnn(C(C)(C)C)c(=O)c2Cl)cc1 | 7.7 µM (active)
CC(=O)/C=C/c1ccc2c(c1)OCO2 | inactive

Compound | Potency
CC(C)(O)c1cnn2c(-c3ccc(F)c(-c4c(F)cccc4C#N)c3)cnc2n1 | 19.3 µM (active)
O=C1NCN(c2ccccc2)C12CCN(CC1COc3ccccc3O1)CC2 (stereo not given) | inactive
O=S(=O)(c1ccc(Cl)cc1)c1ccc(Cl)cc1 | 4.92 µM (active)
CN(C)C(=S)S | inactive
COc1ccc(OC)c(CC(C)N)c1 (stereo not given) | inactive
O=[N+]([O-])c1cc(C(F)(F)F)c(Cl)c([N+](=O)[O-])c1Cl | 13.7 µM (active)
O=[N+]([O-])c1ccc2ccc3cccc4ccc1c2c34 | 1.22 µM (active)
O=[N+]([O-])c1c2ccccc2cc2ccccc12 | 8.53 µM (active)
CC[C@H](C)[C@H]1O[C@]2(C=C[C@@H]1C)C[C@@H]1C[C@@H](C/C=C(\C)[C@@H](O[C@H]3C[C@H](OC)[C@@H](O[C@H]4C[C@H](OC)[C@@H](O)[C@H](C)O4)[C@H](C)O3)[C@@H](C)/C=C/C=C3\CO[C@@H]4[C@H](O)C(C)=C[C@@H](C(=O)O1)[C@]34O)O2 | 28.7 µM (active)
CC(C)CC(C)Nc1ccc(Nc2ccccc2)cc1 (stereo not given) | 13.4 µM (active)
C=CCC1=C(C)C(OC(=O)C2C(C=C(C)C)C2(C)C)CC1=O (stereo not given) | 5.78 µM (active)
Cc1cc(C(F)(C(F)(F)F)C(F)(F)F)ccc1NC(=O)c1cccc(I)c1C(=O)NC(C)(C)CS(C)(=O)=O | 17.3 µM (active)
COc1cc(C=O)cc2c1[C@H](COC(N)=O)[C@]1(OC(C)=O)ON2C[C@H]2[C@@H]1N2C(C)=O | inactive
Oc1c(Br)c(Br)c(Br)c(Br)c1Br | 2.45 µM (active)
CCC(C)(C)C(=O)OC1=C(c2ccc(Cl)cc2Cl)C(=O)OC12CCCCC2 | 9.69 µM (active)
CN(C)CCc1c[nH]c2ccc(O)cc12 | inactive
Cc1ccc(OP(=O)(Oc2ccccc2)Oc2ccccc2)cc1 | 0.983 µM (active)
ClC1=C(Cl)[C@]2(Cl)[C@@H]3[C@@H]4C[C@@H]([C@H]5O[C@@H]45)[C@@H]3[C@@]1(Cl)C2(Cl)Cl | 19.3 µM (active)
CC(c1ccc(O)cc1)c1ccc(O)cc1 | 25.6 µM (active)
CCN | inactive
